# Assay results taken from article PMC11062922 (Nature Chemical Biology, 2023).
# What was measured:
# Design in all cases: species or system human, MV4-11 + K-562 + COLO205 + SK-N-BE2 + OVCAR-8
# ADCK1 = conditions: read-out: apparent Kd; compound concentrations: 100 nM and 1000 nM (sheet 'Samples'), CATDS: 1.95230654661257E-2; n = 1
# AKT1 = conditions: read-out: apparent Kd; compound concentrations: 100 nM and 1000 nM (sheet 'Samples'), CATDS: 2.9179929134034902E-2; n = 1
# AKT2 = conditions: read-out: apparent Kd; compound concentrations: 100 nM and 1000 nM (sheet 'Samples'), CATDS: 2.7091450445171202E-2; n = 1
# CDC42BPA = conditions: read-out: apparent Kd; compound concentrations: 100 nM and 1000 nM (sheet 'Samples'), CATDS: 1.9780691565578001E-2; n = 1
# CDC42BPB = conditions: read-out: apparent Kd; compound concentrations: 100 nM and 1000 nM (sheet 'Samples'), CATDS: 1.71408665149138E-2; n = 1
# CDK17 = conditions: read-out: apparent Kd; compound concentrations: 100 nM and 1000 nM (sheet 'Samples'), CATDS: 1.7217162863952602E-2; n = 1
# CIT = conditions: read-out: apparent Kd; compound concentrations: 100 nM and 1000 nM (sheet 'Samples'), CATDS: 2.24347173261998E-2; n = 1
# GSK3A = conditions: read-out: apparent Kd; compound concentrations: 100 nM and 1000 nM (sheet 'Samples'), CATDS: 4.2719516683869502E-2; n = 1
# GSK3B = conditions: read-out: apparent Kd; compound concentrations: 100 nM and 1000 nM (sheet 'Samples'), CATDS: 3.83672032367414E-2; n = 1
# IKBKE = conditions: read-out: apparent Kd; compound concentrations: 100 nM and 1000 nM (sheet 'Samples'), CATDS: 1.7325644717854999E-2; n = 1
# IRAK3 = conditions: read-out: apparent Kd; compound concentrations: 100 nM and 1000 nM (sheet 'Samples'), CATDS: 2.0418472541538401E-2; n = 1
# JAK2 = conditions: read-out: apparent Kd; compound concentrations: 100 nM and 1000 nM (sheet 'Samples'), CATDS: 0.192481748469752; n = 1
# LATS1 = conditions: read-out: apparent Kd; compound concentrations: 100 nM and 1000 nM (sheet 'Samples'), CATDS: 3.9734792534973799E-2; n = 1
# MARK2 = conditions: read-out: apparent Kd; compound concentrations: 100 nM and 1000 nM (sheet 'Samples'), CATDS: 2.5049968914142899E-2; n = 1
# MARK3 = conditions: read-out: apparent Kd; compound concentrations: 100 nM and 1000 nM (sheet 'Samples'), CATDS: 2.50648330516796E-2; n = 1
# MARK4 = conditions: read-out: apparent Kd; compound concentrations: 100 nM and 1000 nM (sheet 'Samples'), CATDS: 2.22913749693762E-2; n = 1
# MTOR = conditions: read-out: apparent Kd; compound concentrations: 100 nM and 1000 nM (sheet 'Samples'), CATDS: 2.8143895354302499E-2; n = 1
# PAK4 = conditions: read-out: apparent Kd; compound concentrations: 100 nM and 1000 nM (sheet 'Samples'), CATDS: 7.9705302542388501E-2; n = 1
# PAK6 = conditions: read-out: apparent Kd; compound concentrations: 100 nM and 1000 nM (sheet 'Samples'), CATDS: 0.106835733020908; n = 1
# PI4KB = conditions: read-out: apparent Kd; compound concentrations: 100 nM and 1000 nM (sheet 'Samples'), CATDS: 2.3618528560732301E-2; n = 1
# PIK3CA = conditions: read-out: apparent Kd; compound concentrations: 100 nM and 1000 nM (sheet 'Samples'), CATDS: 5.0539059632895601E-2; n = 1
# PIK3CD = conditions: read-out: apparent Kd; compound concentrations: 100 nM and 1000 nM (sheet 'Samples'), CATDS: 6.1879573349501601E-2; n = 1
# PIM2 = conditions: read-out: apparent Kd; compound concentrations: 100 nM and 1000 nM (sheet 'Samples'), CATDS: 1.8579492636517099E-2; n = 1
# PKN1 = conditions: read-out: apparent Kd; compound concentrations: 100 nM and 1000 nM (sheet 'Samples'), CATDS: 3.3974214988559501E-2; n = 1
# PKN2 = conditions: read-out: apparent Kd; compound concentrations: 100 nM and 1000 nM (sheet 'Samples'), CATDS: 1.8056964738192099E-2; n = 1
# PKN3 = conditions: read-out: apparent Kd; compound concentrations: 100 nM and 1000 nM (sheet 'Samples'), CATDS: 6.5050017907180402E-2; n = 1
# PRKACA = conditions: read-out: apparent Kd; compound concentrations: 100 nM and 1000 nM (sheet 'Samples'), CATDS: 2.14323323603763E-2; n = 1
# PRKACB = conditions: read-out: apparent Kd; compound concentrations: 100 nM and 1000 nM (sheet 'Samples'), CATDS: 2.3381704422051099E-2; n = 1
# PRKACG = conditions: read-out: apparent Kd; compound concentrations: 100 nM and 1000 nM (sheet 'Samples'), CATDS: 2.46536070948064E-2; n = 1
# PRKAG1 = conditions: read-out: apparent Kd; compound concentrations: 100 nM and 1000 nM (sheet 'Samples'), CATDS: 2.0047926729344401E-2; n = 1
# PRKCD = conditions: read-out: apparent Kd; compound concentrations: 100 nM and 1000 nM (sheet 'Samples'), CATDS: 1.7220600193925E-2; n = 1
# PRKG1 = conditions: read-out: apparent Kd; compound concentrations: 100 nM and 1000 nM (sheet 'Samples'), CATDS: 2.2056800835646401E-2; n = 1
# PRKX;PRKY = conditions: read-out: apparent Kd; compound concentrations: 100 nM and 1000 nM (sheet 'Samples'), CATDS: 5.5547171780811498E-2; n = 1
# ROCK2 = conditions: read-out: apparent Kd; compound concentrations: 100 nM and 1000 nM (sheet 'Samples'), CATDS: 2.36815478984151E-2; n = 1
# RPS6KA4 = conditions: read-out: apparent Kd; compound concentrations: 100 nM and 1000 nM (sheet 'Samples'), CATDS: 1.94570911667616E-2; n = 1
# RPS6KA5 = conditions: read-out: apparent Kd; compound concentrations: 100 nM and 1000 nM (sheet 'Samples'), CATDS: 1.9053083137800499E-2; n = 1
# RPS6KB1 = conditions: read-out: apparent Kd; compound concentrations: 100 nM and 1000 nM (sheet 'Samples'), CATDS: 1.8709076421106301E-2; n = 1
# STK16 = conditions: read-out: apparent Kd; compound concentrations: 100 nM and 1000 nM (sheet 'Samples'), CATDS: 1.87060817181595E-2; n = 1
# TAOK2 = conditions: read-out: apparent Kd; compound concentrations: 100 nM and 1000 nM (sheet 'Samples'), CATDS: 1.8592761990064401E-2; n = 1
# TGFBR1 = conditions: read-out: apparent Kd; compound concentrations: 100 nM and 1000 nM (sheet 'Samples'), CATDS: 1.75354561240674E-2; n = 1
structure (smiles),measurement,setting,value
CCn1c(-c2nonc2N)nc2c(C#CC(C)(C)O)ncc(OCC3CCNCC3)c21.O=C(O)C(F)(F)F [GSK554170A],potency estimated from few doses,ADCK1,1500 nM
same,potency estimated from few doses,AKT1,520 nM
same,potency estimated from few doses,AKT2,616 nM
same,potency estimated from few doses,CDC42BPA,1440 nM
same,potency estimated from few doses,CDC42BPB,2430 nM
same,potency estimated from few doses,CDK17,2390 nM
same,potency estimated from few doses,CIT,993 nM
same,potency estimated from few doses,GSK3A,240 nM
same,potency estimated from few doses,GSK3B,295 nM
same,potency estimated from few doses,IKBKE,2320 nM
same,potency estimated from few doses,IRAK3,1310 nM
same,potency estimated from few doses,JAK2,25.1 nM
same,potency estimated from few doses,LATS1,275 nM
same,potency estimated from few doses,MARK2,744 nM
same,potency estimated from few doses,MARK3,743 nM
same,potency estimated from few doses,MARK4,1010 nM
same,potency estimated from few doses,MTOR,564 nM
same,potency estimated from few doses,PAK4,84.6 nM
same,potency estimated from few doses,PAK6,55.1 nM
same,potency estimated from few doses,PI4KB,865 nM
same,potency estimated from few doses,PIK3CA,178 nM
same,potency estimated from few doses,PIK3CD,126 nM
same,potency estimated from few doses,PIM2,1780 nM
same,potency estimated from few doses,PKN1,375 nM
same,potency estimated from few doses,PKN2,1980 nM
same,potency estimated from few doses,PKN3,116 nM
same,potency estimated from few doses,PRKACA,1130 nM
same,potency estimated from few doses,PRKACB,888 nM
same,potency estimated from few doses,PRKACG,775 nM
same,potency estimated from few doses,PRKAG1,1380 nM
same,potency estimated from few doses,PRKCD,2380 nM
same,potency estimated from few doses,PRKG1,1040 nM
same,potency estimated from few doses,PRKX;PRKY,151 nM
same,potency estimated from few doses,ROCK2,859 nM
same,potency estimated from few doses,RPS6KA4,1520 nM
same,potency estimated from few doses,RPS6KA5,1630 nM
same,potency estimated from few doses,RPS6KB1,1740 nM
same,potency estimated from few doses,STK16,1740 nM
same,potency estimated from few doses,TAOK2,1780 nM
same,potency estimated from few doses,TGFBR1,2210 nM
